# Measurements taken from PubChem BioAssay (NCATS).
# Results filed as inconclusive are left out. Unmarked numbers belong to inactive results. Calls of active or inactive are those of the source. The call rests on the fitted dose curve; in most records, active means well fitted inhibition curve with a large enough effect; inconclusive means small, poorly fitted or top-dose-only effect; inactive means flat fitted curve, though single readings scatter.
# Tested on: CRL-7250
# Experiment: Cytotoxic Profiling of Annotated Libraries Using Quantitative High-Throughput Screening (AID 1296008); further: nearly all actives have a fitted effect of over 60% in size
# Conditions: Five cell lines viability, CellTiter-Glo ATP luminescence, 48-72 h; max response: active compounds read low
# Summary of the method: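 Cytotoxicity was measured as CellTiter-Glo ATP luminescence, read after 10 min at room temperature. Compound treatment of the cells lasted 48 or 72 hr at 37 degrees Celsius in a qHTS format.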
# On the % scale 0 is the no-effect control and ±100 the full control effect; potency means the concentration at half of the fitted maximal effect.
SMILES,max response [%],Potency,outcome
CC1=C(C(=O)O)/C(=C\CO[C@@H]2O[C@H](CO)[C@@H](O)[C@H](O)[C@H]2O)C(OC(=O)/C=C\c2ccc(O)cc2)C1 (stereo partly specified),3.65,,
O=C(CCCCN1CCOCC1)Nc1ccc(-c2cccnc2)cc1,-12,,
CN(C)C/C=C/C(=O)Nc1cccc(C(=O)Nc2ccc(Nc3nccc(-c4cccnc4)n3)cc2)c1,,7.31 µM (active),
COc1cc(O)cc(C)c1C(=O)O[C@H]1[C@@H](OC(C)=O)[C@H](n2ccc(=O)[nH]c2=O)O[C@@H]1CO,,,inactive
C[C@]1(CO)CCC[C@]2(C)C3=C(CCC12)COC3 (stereo partly specified),-5.66,,
CC1=C(CCC(C)CC(=O)O)[C@@]2(C)CCCC(C)(C)C2CC1=O (stereo partly specified),3.13,,
COc1cc2nc(N3CCCC3)nc(NCCCCCN3CCCC3)c2cc1OC,,20.6 µM (active),
CC1CCC2(C=O)C(CO)=CCCC2C1(C)CC(=O)O (stereo unspecified),1.72,,
COC(=O)[C@@]1(c2ccc(C)cc2)C[C@H]1CN1CCC(O)(c2ccccc2)CC1,3.12,,
COC(=O)N[C@H](C(=O)N1[C@@H]2CC[C@@H](C2)[C@H]1c1nc2ccc(-c3ccc4c(c3)C(F)(F)c3cc(-c5cnc([C@@H]6CCC7(CC7)N6C(=O)[C@@H](NC(=O)OC)C(C)C)[nH]5)ccc3-4)cc2[nH]1)C(C)C,-2.17,,
O=C1OCC(c2ccccc2)=C1Cc1ccccc1,-11.2,,
CCOCCn1nc(CC)c2nc(N3CCC(C(=O)O)CC3)nc(Nc3cc(C)ccn3)c21,-0.41,,
COc1cc(C(=O)O)ccc1OC1OC(CO)C(O)C(O)C1O (stereo unspecified),,,inactive
CC(=O)OC1C(OC(=O)c2ccccc2)C2C(C)(C)CC(=O)CC2(C)C23CCC(C)(C2)C(O)CC13 (stereo unspecified),-5.07,,
Cc1cc(OCc2nnc(SC3CCCC3)n2-c2cccnc2)ccc1-c1ccc(S(C)(=O)=O)cc1,,0.411 µM (active),
CCCC(=O)C1CCN(c2ncnc3c2CN(C(=O)c2ccc(-c4ccccc4)cc2)CC3)CC1,-7.29,,
C[C@@H]1O[C@@H](O[C@H]2[C@H](OC(=O)[C@]34CCC(C)(C)C[C@H]3C3=CCC5[C@@]6(C)C[C@H](O)[C@H](O[C@@H]7O[C@H](CO)[C@@H](O)[C@H](O)[C@H]7O)[C@@](C)(CO)C6[C@H](O)C[C@@]5(C)[C@]3(C)C[C@H]4O)OC[C@H](O)[C@@H]2O)[C@H](O)[C@H](O)[C@H]1O[C@@H]1OC[C@@H](O)[C@H](O[C@H]2OC[C@](O)(CO)[C@H]2O)[C@H]1O (stereo partly specified),,,inactive
COc1cc(O)cc(/C=C/c2ccc(O[C@@H]3O[C@H](CO)[C@@H](O)[C@H](O)[C@H]3O)cc2)c1,-0.761,,
COc1ccc(N2CCOCC2)c2sc(NC(=O)N3CCC(C)(O)CC3)nc12,0.434,,
CC1OC(OC2C(O)C(OC3CCC4(C)C(CCC5(C)C4CC=C4C6CC(C)(COC7OC(CO)C(O)C(O)C7O)CC(O)C6(C)CCC45C)C3(C)C)OC(C(=O)O)C2O)C(O)C(O)C1OC1OCC(O)C(O)C1O (stereo unspecified),3.82,,
Cc1cc(O)cc(O[C@@H]2O[C@H](CO)[C@@H](O)[C@H](O)[C@H]2O)c1,,,inactive
CC1(C)CC[C@]2(C(=O)O[C@@H]3O[C@H](CO[C@@H]4O[C@H](CO)[C@@H](O)[C@H](O)[C@H]4O[C@@H]4O[C@H](CO)[C@H](O)[C@H](O)[C@H]4O)[C@@H](O)[C@H](O[C@@H]4O[C@H](CO)[C@@H](O)[C@H](O)[C@H]4O)[C@H]3O)CC[C@]3(C)C(=CCC4[C@@]5(C)CC[C@H](O[C@@H]6OC[C@@H](O)[C@H](O)[C@H]6O)[C@@](C)(C(=O)O)C5CC[C@]43C)[C@@H]2C1 (stereo partly specified),-1.09,,
OC[C@H]1O[C@@H](O[C@H]2[C@H](OCc3ccccc3)O[C@H](CO[C@@H]3OC[C@@H](O)[C@H](O)[C@H]3O)[C@@H](O)[C@@H]2O)[C@H](O)[C@@H](O)[C@@H]1O,-6.77,,
C=C(C)C1CC[C@]2(C(=O)O)CC[C@]3(C(=O)O)[C@H](CCC4[C@@]5(C)CC[C@H](O)C(C)(C)C5CC[C@]43C)C12 (stereo partly specified),-0.813,,
CNC(=S)NS(=O)(=O)c1cc(CCNC(=O)c2cc(Cl)ccc2OC)ccc1OC,3.39,,
CC1=CC2C(CC1OC1OC(CO)C(O)C(O)C1O)C(C)CC(=O)C2C(C)C (stereo unspecified),0.564,,
